Screening data: PubChem, several laboratories
HSF1 inhib: HSF1 inhibitors in luciferase reporter cells, primary screen, cell-based, NIH3T3, luminescence; activity change, negative = inhibition, % at 7.5 µM (by protocol); NIH3T3-HGL HSE-luciferase, MG132-induced, luminescence 8 h; active compounds read low; 300,000 compounds, 0.77% hits; AID 2098, 2009;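 active = more than half of replicate wells show activity change below -50%, luminescence cut by over half; inconclusive = some wells, but at most half, below -50%; inactive = no replicate well below -50%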;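 also: luciferase reports HSF-1 transcriptional activity via heat shock element; 0% = median of DMSO wells and -100% = zero luminescence signal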
HSF1 activator: HSF-1 activators, primary screen, NIH3T3-HGL cells, MG132 stress, luminescence, single point; NIH3T3-HGL HSF-1 luciferase reporter, 8 h; 100% = twice DMSO control signal; activation, % at 9 µM; 300,000 compounds, 1.7% hits;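 active = mean replicate activation of at least 50% with a set share of replicates each reaching 50%; inconclusive = only one of those two conditions met; inactive = mean below 50% and too few replicates reaching it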;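 also: 0% = median of the neutral control wells and 100% = twice that signal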
TWEAK-Fn14 inh: inhibitors of TWEAK-Fn14 signaling, primary screen, luciferase reporter cells, uHTS; TWEAK-stimulated Fn14 reporter cells, luciferase luminescence, 8 h; inhibition, % at 10 µM; 360,000 compounds, 2% hits; AID 1159606, 2016; in the data active = inhibition above about 50%
EBV LMP1 NFkB: EBV LMP1-driven NF-kappaB luciferase reporter inhibitors, primary screen, cell-based, luminescence, single point; LMP1-induced NF-kappaB luciferase reporter cells; inhibition, % at 12.5 µM; AID 504558, 2011; 350,000 compounds, 0.69% hits; in the data active = inhibition above about 41%; inconclusive = no clear call, values can overlap the other calls;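 also: 0% = neutral control wells and 100% = reference inhibitor control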
TROY signal inh: inhibitors of TROY-driven NF-kB signaling, primary screen, Q293 LMP1-TROYcd cells, NF-kB luciferase, uHTS. Q293 LMP1-TROYcd NF-kB luciferase reporter, 4 h. 360,000 compounds, 0.98% hits. AID 1347056, 2019. inhibition, % at 10 µM;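 active = compounds whose plate-normalised and pattern-corrected inhibition of the luciferase reporter signal at the single screening dose is 50% or more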
HSP90 refold inh: HSP90 inhibitors, primary screen, cell lysate, luminescence. AID 1789, 2009. 290,000 compounds, 0.91% hits. Rabbit reticulocyte lysate, luciferase refolding luminescence, 3 h. inhibition, % at 5.6 µM;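 active = inhibition above the screen-wide mean plus 3 SD, computed separately per campaign, cut at about 16% in these data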;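 also: 0% = DMSO wells and 100% = 60 µM geldanamycin wells; inhibitors lower the luminescence because luciferase stays unfolded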
* marks the source's active call; other numbers are inactive results; ? = inconclusive; . = not tested or not shown; ! = repeats disagree. The list is not random: actives were taken first. Their share in the collection is about 4.7%.

SMILES	HSF1 inhib	HSF1 activator	TWEAK-Fn14 inh	EBV LMP1 NFkB	TROY signal inh	HSP90 refold inh
O=C(Nc1cccc2c1CCCC2)c1cc(C2CCCCN2S(=O)(=O)c2cccs2)on1 (stereo not given)	.	.	6	.	13	.
COc1ccc(NC(=O)CCCC(=O)NCCc2ccc(OC)c(OC)c2)cc1	-5	5	89*	5	-13	3
COc1ccc(NC(=O)c2cc3ccccc3oc2=O)cc1	.	.	100*	73*	74*	.
Cc1ccc2nc(NC(=O)CSCC(=O)OCC(=O)c3ccc(Br)cc3)sc2c1	-66*	-73	74*	29	64*	50*
O=C(NCCc1ccc(F)cc1)C1CCC(=O)N(CC2CCCCC2)C1 (stereo not given)	.	.	-13	1	-10	.
CC1CSc2ccccc2NC1=S (stereo not given)	-4	-8	-21	9	-4	6
CCC(=O)N1CCC1(C)C(=O)NCc1ccccc1SC (stereo not given)	.	.	0	.	-2	.
CCCCOc1ccc2c(c1)/C(=C(\C(Cl)=C(Cl)Cl)[N+](=O)[O-])N2	-5	4	-10	44*	20	0
CCCCN(C)c1c(C)nc2ccc(C(=O)NCc3ccc4c(c3)OCO4)cn12	.	.	-3	.	15	.
C[C@]12CC[C@H](O)CC1=CCC1C2CC[C@@]2(C)C1CC[C@@H]2NCc1ccccc1 (stereo not given in full)	.	.	-7	-30	10	.
O=C(CSc1ccc(Cl)cc1)Nc1cccc(NC(=O)c2ccco2)c1	5	7	-27	-4	-2	1
FC(F)(F)Oc1ccccc1C(c1nnnn1C1CCCC1)N1CCN(C/C=C/c2ccccc2)CC1 (stereo not given)	.	.	1	.	15	.
CC(=O)N(CN1C(=O)CCC1=O)c1ccc(Cl)c(Cl)c1	0	-3	73*	1	58*	-3
COc1ccccc1CNc1nc(NCc2ccccc2SC)c2sccc2n1	.	.	90*	.	55*	.
O=C(N/N=C/C(Br)=C\c1ccccc1)c1cccs1	105	101*	9	.	-69	-4
COc1cccc(-c2nc(CSCC(=O)N3CCc4ccccc43)c(C)o2)c1	3	3	5	-6	13	-2
Oc1ccc(-c2csc(Nc3ncccn3)n2)cc1O	75	89*	15	-5	-61	-3
CCc1nc2ccc(C(=O)Nc3cccc(NS(C)(=O)=O)c3)cn2c1N(CCC(C)C)CCN(C)C	.	.	8	.	13	.
CCCOc1cc(N(CC)CC)ccc1/C=C(/C#N)c1nc2ccc(C)cc2[nH]1	-2	-10	-36	-4	1	2
CC(=O)Oc1ccc(Cl)cc1/C=C/c1ccc2ccccc2n1	46	60*	31	-92	-41	-6
Cc1ccc(S(=O)(=O)N(C)C)cc1NC(=S)NC(C)CCCC(C)C (stereo not given)	18	57*	13	8	22	-1
CCOC(=O)c1ccc(-n2c(CN3CCN(CC)CC3)nc3ccc([N+](=O)[O-])cc3c2=O)cc1	-12	-8	15	1	30	-1
C[C@@H]1CCCN1[C@H]1CS(=O)(=O)N[C@@H]1COCc1ccccc1	.	.	11	.	17	.
COc1ccc(CCNC(=O)Nc2cccc([N+](=O)[O-])c2)cc1OC	26	71*	5	-1	-20	-2
Fc1nc(F)c(F)c(NCCCNc2c(F)c(F)nc(F)c2F)c1F	2	-5	10	-3	50*	-6
SMILES	HSF1 inhib	HSF1 activator	TWEAK-Fn14 inh	EBV LMP1 NFkB	TROY signal inh	HSP90 refold inh
CCOc1cc(C(=O)Nc2cc(C)ccn2)cc(OCC)c1OCC	-5	3	15	-9	-2	0
COc1ccc(C(=O)NCCn2cc(SCC(=O)Nc3cc(C)on3)c3ccccc32)cc1OC	4	3	6	-1	5	4
CN(C)S(=O)(=O)c1cccc(NC(=O)COc2ccccc2C(=O)Nc2ccccc2)c1	.	.	51*	5	39	.
Cc1ccccc1-c1cn(-c2ccccc2)c(=S)[nH]1	6	25	-23	-6	-8	5
COCCN(Cc1ccccc1)C(=S)Nc1ccc(Cl)cc1	-54*	-63	0	-20	-2	-2
CCn1c(CN2CCC(C)CC2)nc2cc(S(=O)(=O)N3CCCCC3)ccc21	.	.	3	-5	1	.
Cc1ccc(C(C[N+](=O)[O-])c2c(N)n(C)c(=O)n(C)c2=O)cc1 (stereo not given)	8	28	21	6	14	0
O=c1c2[nH]c3cccc(Cl)c3c2ncn1CC1CCCO1 (stereo not given)	3	-7	87*	-16	77*	0
Cc1ccc(S(=O)(=O)N2CCOCC2)cc1NC(=O)CN(C)CC(=O)Nc1cccc(F)c1	.	.	23	8	10	.
O=C(CN1CCOCC1)Nc1ccc(-c2nc3ccccc3[nH]2)cc1	30	56*	5	-15	-15	6
C[C@H](CO)N1C[C@H](C)[C@@H](CN(C)C(=O)Nc2ccccc2)Oc2ncc(-c3ccc(C#N)cc3)cc2C1=O	.	.	-10	1	-3	.
COc1ccc(CN(CC2CCC(C(=O)O)CC2)C(=S)Nc2cc(Cl)ccc2OC)cc1 (stereo not given)	266	337*	-11	-2	4	2
CCN(CC)CCNC(=O)c1ccc2c(c1NCCO)C(=O)c1ccccc1C2=O	16	28	87*	.	43	9
Oc1c(CN2CCCCC2)cc(Br)c2cccnc12	-60*	-58	14	72*	9	7
CC(=O)Nc1ccc(NC(=O)/C=C/c2ccc3c(c2)OCO3)cc1	7	16	-23	-13	-31	-2
COc1ccc(/C=C/C(=O)c2ccc(NC3=NCCCS3)cc2)cc1OC	25	29	72*	12	29	3
CCCN(Cc1ccccc1)C(=S)NC(=O)c1ccccc1[N+](=O)[O-]	-60*	-67	4	5	3	-1
Cc1cc(=O)n2nc(N3CCCC(C(=O)Nc4cccc(C)c4C)C3)sc2n1 (stereo not given)	.	.	-1	.	-1	.
COc1ccc(-c2csc(N3C(=O)C4C5c6ccccc6C(c6ccccc65)C4C3=O)n2)cc1 (stereo not given)	2	1	11	0	2	6
CCOc1cc(N(CC)CC)ccc1/C=C(/C#N)c1nc2ccccc2[nH]1	-7	-17	69*	-34	60*	18*
CC(C)N1CCC(C)(C(=O)Nc2ccccc2Oc2ccccc2)C1 (stereo not given)	.	.	9	.	6	.
CSc1ccccc1C(=O)N1CCc2ccc(NC(=O)c3ccccn3)cc2C1	.	.	60*	-23	74*	.
